Results filed as inconclusive are left out. Unmarked numbers belong to inactive results. The source made the active and inactive calls. Calls come from the whole dose curve; as a rule, active = well fitted inhibition curve with a large enough effect; inconclusive = small, poorly fitted or top-dose-only effect; inactive = flat fitted curve, though single readings scatter.
test: BET inhibitor-based combinations targeting novel dependencies in MECOM-rearranged (r) AML: AML-194 cell line (AID 2202237; note: nearly all actives have a fitted effect of over 40% in size;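 for viability (% of control): plate controls were vehicle wells for no effect and wells without cells for full effect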); details: AML-194 (MECOM-r AML) viability, CellTiter-Glo, 48 h; series mostly up to 46 µM; viability (% of control): at the top concentration
In short: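 Each compound was tested at eleven concentrations on cells seeded at 500/well. After two days' incubation, ATP-based luminescence reported viability; responses relative to DMSO and blank wells yielded AUC and cell-line-centred Z-AUC.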
Potency is the fitted concentration of half-maximal effect.

Row | SMILES | viability (% of control) | Potency
1 | Clc1ccc(-c2nc3sccn3c2/C=N/OCc2ccc(Cl)c(Cl)c2)cc1 | 100% | –
2 | CCCN(CCC)C(=O)C1=Cc2ccc(-c3ccc(C(=O)N4CCCC4)cc3)cc2N=C(N)C1 | – | 26.3 µM (active)
3 | COc1ccc2[nH]c3c(c2c1)CCN[C@]31CS[C@@H]2c3c(OC(C)=O)c(C)c4c(c3[C@H](COC1=O)N1[C@@H]2[C@H]2c3c(cc(C)c(OC)c3O)C[C@@H]([C@@H]1O)N2C)OCO4 | – | 0.0038 µM (active)
4 | COC(=O)Nc1nc2ccc(C(=O)c3ccccc3)cc2[nH]1 | – | 0.332 µM (active)
5 | COc1cc(C(N)=O)ccc1NC(=O)[C@@H]1N[C@@H](CC(C)(C)C)[C@@]2(C(=O)Nc3cc(Cl)ccc32)[C@H]1c1cccc(Cl)c1F | – | 0.59 µM (active)
6 | CC/C(=C(/c1ccc(O)cc1)c1ccc(OCCNC)cc1)c1ccccc1 | – | 13.2 µM (active)
7 | COc1ccc2c(c1)c(C1=C(c3c[nH]c4ccccc34)C(=O)NC1=O)cn2CCCN(C)C | – | 23.5 µM (active)
8 | CC(C)(C)C[C@H]1N[C@@H](C(=O)NC2CCC(O)CC2)[C@H](c2cccc(Cl)c2F)[C@@]12C(=O)Nc1cc(Cl)ccc12 (stereo partly specified) | – | 3.32 µM (active)
9 | COc1cc(C(=O)NC(N)=Nc2ccc(C)c(NC(=O)c3ccc(-c4ccccc4)cc3)c2)cc(OC)c1OC | – | 23.5 µM (active)
10 | Cc1cc2cc(Oc3ccnc(Nc4cccc(CS(=O)(=O)NCCN(C)C)c4)n3)ccc2[nH]1 | – | 16.6 µM (active)
11 | C[C@@H](O)[C@@H]1NC(=O)[C@H](CCCCN)NC(=O)[C@@H](Cc2c[nH]c3ccccc23)NC(=O)[C@H](Cc2ccccc2)NC(=O)[C@@H](NC(=O)[C@H](N)Cc2ccccc2)CSSC[C@@H](C(=O)N[C@H](CO)[C@@H](C)O)NC1=O | 104% [at 15.6 µM] | –
